A selection: hits, their analogues and other compounds. The true share with any hit is near 19%.
HT1080NT lethal – kills 2HG-producing HT-1080-NT fibrosarcoma cells; HT-1080-NT fibrosarcoma viability, CellTiter-Glo ATP luminescence, 48 h; Potency, µM (series often up to 46.1 µM), for the others: top-dose activity, negative = less viability, most hits filed as cytotoxic; 360,000 tested, 1.6% active; AID 686970;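 note: NT is the 2HG producing partner of a matched IDH1 knockdown line; potency is the fitted concentration of half-maximal effect; 0% = DMSO-treated cells and -100% = media-only wells without cells; nearly all actives have a fitted effect of over 55% in size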
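Fibrosarcoma NT cells, 750 per well in 5% FBS RPMI, were exposed to compound for 48 hours. Viability: CellTiter-Glo luminescence.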
ELG1 repair inh – ELG1-dependent DNA repair inhibition; HEK293T ELG1-luciferase reporter, luminescence, 16 h; DNA damage induced by 5-fluorouridine; AID 504467; 330,000 tested, 2.3% active; Potency, µM (top dose mostly 46.1 µM), for inactives: at the highest dose activity change, negative = inhibition, hits mostly inhibitors; note: potency is the fitted concentration of half-maximal effect; nearly all actives have a fitted effect of over 55% in size
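Quantitative HTS, concentration-response format. 2,000 cells/well co-treated with 5-fluorouridine and compound, 16 hr in 5% CO2 at 37 °C; ONE-Glo luminescence read after 30 min.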
DT40 TDP1 CPT – growth inhibition of DT40 Tdp1-/-;hTDP1 cells with camptothecin (screen for TDP1 inhibitors) | chicken DT40 Tdp1-/-;hTDP1 cells + 20 nM CPT, ATP luminescence, 48 h | 420,000 tested, 12% active | Potency, µM (series often up to 46.2 µM), for the others: at the highest dose activity change, negative = growth inhibition, usual class: inhibitors; note: potency is the fitted concentration of half-maximal effect; nearly all actives have a fitted effect of over 55% in size
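Chicken DT40 Tdp1-/- cells complemented with human TDP1, 400 cells/well, exposed to compounds plus 20 nM camptothecin for at least 48 h at 37 C; viability read as ATP content by CellTiter-Glo luminescence.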
TDP1 cell noCPT – qHTS for Inhibitors of human tyrosyl-DNA phosphodiesterase 1 (TDP1): qHTS in cells in absence of CPT; DT40 Tdp1-/- hTDP1 cells, no CPT, ATP luminescence, 48 h; Potency, µM (top dose mostly 46.2 µM), without a hit: at the top dose activity change, negative = growth inhibition, hits mostly inhibitors; 420,000 tested, 15% active; note: potency is the fitted concentration of half-maximal effect; nearly all actives have a fitted effect of over 55% in size
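Cells were dispensed at 400 per well, compounds added by pin tool, plates incubated ≥48 hr at 37 °C, then CellTiter-Glo added for 30 min at room temperature before luminescence reading. Line: DT40 Tdp1-/- complemented with hTDP1; camptothecin omitted.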
IL1B secr inh – inhibitors of inflammasome signaling (IL-1 beta secretion) | THP-1 LPS/ATP IL-1B secretion, AlphaLISA, 16 h; active compounds read low | activity change, % at 57.5 µM | 360,000 tested, 4.7% active | AID 743279; in the data active = activity change below about -50%; inconclusive = mostly about -30% to -49%
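Secreted IL-1B measured by AlphaLISA bead assay after 16 h compound exposure of THP-1 cells; compounds (final up to 57.5 uM) added 1 h before LPS (250 ng/mL) and ATP (1.25 mM) stimulation; lower signal means less secretion.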
HT1080 IDH1KD tx – toxicity to HT-1080 IDH1 knockdown cells (counter line). 360,000 tested, 2% active. AID 686971. HT-1080 IDH1 knockdown viability, ATP luminescence, 48 h. Potency, µM (doses to about 46.1 µM), without a hit: top-dose activity, negative = toxicity, most hits filed as cytotoxic;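 note: potency is the fitted concentration of half-maximal effect; 0% = DMSO wells and -100% = cell-free medium wells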
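In this qHTS, HT-1080 cells depleted of IDH1 are exposed for 48 h at 37 °C to compound titrations. Toxicity is scored from CellTiter-Glo luminescence, with DMSO as full viability and medium alone as none.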
Active calls of the source: *; ? = inconclusive; . = no result shown. Unless noted, calls come from the whole dose curve; as a rule, active = well fitted curve in the direction sought with a large enough effect; inconclusive = small, poorly fitted or top-dose-only effect, or another doubt; inactive = no such curve, though single readings can be large; an effect the other way counts as inactive or inconclusive. Unless noted, % is set by controls: 0 for no effect and ±100 for the full control effect.

SMILES	HT1080NT lethal	ELG1 repair inh	DT40 TDP1 CPT	TDP1 cell noCPT	IL1B secr inh	HT1080 IDH1KD tx
CC1(NC(=O)CCc2nc3ccccc3c(=O)[nH]2)CCS(=O)(=O)C1 (stereo not drawn)	?	6%	4%	16%	10	15%
Cc1ccccc1Cn1cccc1/C=C1/C(=N)N2C=CSC2=NC1=O	?	?	18µM*	29µM*	13	?
CC1CCN(C(=O)CN2C(=O)NC(c3ccccc3)(c3ccccc3)C2=O)CC1	9%	2%	3%	11%	-14	3%
COc1ccc2cc(-c3nc(Cl)c4c5c(sc4n3)CCCC5)c(=O)oc2c1	.	.	-2%	1%	.	.
CC(=O)N1CCCc2cc(S(=O)(=O)N3CCC(N(C)C(C)C)CC3)ccc21	.	.	-1%	0%	.	.
CCCC(=O)N1c2ccccc2C(N(C(C)=O)c2ccccc2)CC1C (stereo not drawn)	-3%	-5%	23µM*	?	30	0%
COc1ccc(-c2nc(S(=O)(=O)c3ccc(Cl)cc3)c(NCc3ccccc3)o2)cc1	.	.	16µM*	?	.	.
COc1cccc(N=CNc2cccc(OC)c2)c1	-22%	.	1%	6%	-16	?
O=C(Nc1cccc(Cl)c1)c1cc(N=Nc2ccc([N+](=O)[O-])cc2Cl)ccc1O	-13%	-5%	5.2µM*	2.6µM*	23	-17%
Cc1ccc(C)c(C(O)c2ncc(-c3ccc(Cl)cc3)[nH]2)c1 (stereo not drawn)	?	.	?	?	24	?
Cc1ccc(C(C)C)c(OCCn2ccnc2C)c1	-30%	0%	16µM*	23µM*	3	0%
CC(C)NC(=O)CCCc1cn(C)c2ccccc12	5%	8%	-15%	-5%	-2	13%
CCCc1[nH]nc2c1C1(CCN(C(=O)OCc3ccccc3)CC1)C(C#N)=C(N)O2	5%	?	21µM*	?	-13	?
CCc1ccc(CNC(=O)CCc2cn(C)c3ccccc23)cc1	5%	?	?	-28%	16	2%
CCOc1ccc(CCNC(=O)CCc2cn(Cc3ccc(C)cc3)c3ccccc23)cc1	.	.	?	12µM*	.	.
CC(=NNC(=O)c1ccncc1)c1cccc(Br)c1	9%	.	0%	-10%	-16	7%
COc1cccc(-c2nn3c(-c4cc(C)[nH]n4)nnc3s2)c1	10%	?	16µM*	11µM*	.	-4%
COc1ccc(/C=C/C(=O)OCC(=O)NC2CCCCC2C)c(OC)c1 (stereo not drawn)	12%	-4%	-2%	-10%	9	-1%
O=C(Nc1ccc([N+](=O)[O-])cc1Cl)c1cccc([N+](=O)[O-])c1	15%	.	-17%	-29%	-26	8%
CC(C)c1ccc(NC(=O)C2Cc3c(-c4ccc(Cl)cc4)ccnc3O2)cc1 (stereo not drawn)	?	.	16µM*	9.2µM*	?	?
Cc1ccc(C)c(CC(=O)N2CCCC(c3cc(C(=O)Nc4ccc5c(c4)OCO5)no3)C2)c1 (stereo not drawn)	?	.	15µM*	16µM*	-25	?
Fc1ccc(-n2ncc3c(Nc4ccc5c(c4)OCCO5)ncnc32)cc1	.	.	13µM*	29µM*	.	.

Compound activity deposited in PubChem BioAssay by National Center for Advancing Translational Sciences (NCATS).
